Results on 61 compounds are retold here after PubChem BioAssay AID504332 (National Center for Advancing Translational Sciences (NCATS), 2011).

Several values for one entry are separate records, joined by “and”; a condition that tells them apart may be missing. Identical values can stand only once. Screen size: about 350,000 compounds; about 31,000 (8.9%) were called active. Not shown: some 15% with an inconclusive outcome. Calls follow the shape of the dose curve; as a rule, active = well fitted inhibition curve with a large enough effect; inconclusive = small, poorly fitted or top-dose-only effect; inactive = no such curve, though single readings can be large or run the other way. What follows is part of a selection rich in actives, with near analogues and random picks from the rest. Where a call stands in place of a potency, no number is given. Where a structure was tested more than once in an assay, its records may differ in their call.
Potency is read from the fitted curve at half-maximal effect.

Chain of Histone-lysine N-methyltransferase EHMT2 (Homo sapiens) (Q96KQ7 913-1193 limits assumed): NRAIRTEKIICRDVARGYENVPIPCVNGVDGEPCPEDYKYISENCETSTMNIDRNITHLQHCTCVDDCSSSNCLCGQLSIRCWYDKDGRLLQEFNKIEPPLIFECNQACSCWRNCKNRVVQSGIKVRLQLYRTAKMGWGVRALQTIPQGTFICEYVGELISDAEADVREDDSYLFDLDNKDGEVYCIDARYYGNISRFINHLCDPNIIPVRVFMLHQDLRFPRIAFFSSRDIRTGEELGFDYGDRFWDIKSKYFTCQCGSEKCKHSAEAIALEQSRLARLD

This assay concerns the target Histone-lysine N-methyltransferase EHMT2 (Homo sapiens) (UniProt Q96KQ7). As to the kind of experiment: qHTS Assay for Inhibitors of Histone Lysine Methyltransferase G9a. Also: nearly all actives have a fitted effect of over 75% in size. The settings on record: G9a H3K9 monomethylation, AlphaScreen, 2 h; series mostly up to 102 µM. The procedure, abridged:
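Methyltransferase reactions run at room temperature for 2 h (20 nM enzyme, 500 nM biotin-H3K9 peptide, 20 uM SAM) after a 15 min compound preincubation; product detected by AlphaScreen beads and anti-H3K9me1 antibody.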
A general note: qHTS replaces the single test concentration by a dilution series.
As for `O=C(OCC1O[C@@H](OC(=O)c2cc(O)c(O)c(O)c2)[C@@H](OC(=O)c2cc(O)c(O)c(O)c2)[C@@H](OC(=O)c2cc(O)c(O)c(O)c2)[C@@H]1OC(=O)c1cc(O)c(O)c(O)c1)c1cc(O)c(O)c(O)c1` (some centres not stated), the Potency is 50.1 µM (active). For `CC(C)c1ccc(-n2c(O)c(/C=N/N3CCOCC3)c(=O)[nH]c2=S)cc1`, the Potency was 50.1 µM (active). On to `CN(C)c1ccc(/C=C2\CC3C4CC=C5CC(O)CCC5(C)C4CCC3(C)C2=O)cc1` (configuration not stated), for which the activity, negative = inhibition entry is “inactive”. `Cc1ccsc1C(=O)C1CCCN(Cc2ccc(O)cc2)C1` (configuration not stated): the activity, negative = inhibition entry was “inactive”.

As for `COP(=O)(OC)C(NC(=O)c1ccc(C)cc1)C(Cl)(Cl)Cl` (configuration not stated), the activity, negative = inhibition entry was “inactive”. Consider `CC(=O)OC1C2CCC3C1(CC(O)[C@@]1(O)[C@@H](CC(O)C1(C)C)[C@]3(C)O)C[C@@]2(C)O` (some centres not stated), for which the activity, negative = inhibition is -31.5% [at 2.33 µM] (inactive). On to `Cc1cccc(NC(=O)OC2CN3CCC2CC3)c1` (configuration not stated), for which the activity, negative = inhibition entry was “inactive”. For the compound `CN(C)C(=O)Oc1cc(OC(=O)N(C)C)cc(C(O)CNC(C)(C)C)c1` (configuration not stated), the activity, negative = inhibition entry is “inactive”. Take `CN(C)C(=O)NC(O)C(Cl)(Cl)Cl` (configuration not stated): the activity, negative = inhibition result is “inactive”.

For `Cc1ccccc1NC(=O)COC(=O)c1cc(C)n(C2CC2)c1C`, the activity, negative = inhibition result is “inactive”. As to `COc1cc(C(=S)N2CCOCC2)ccc1O`, the Potency is 20 µM (active) and the activity, negative = inhibition is -4.38% [at 12.7 µM] (inactive).

For the compound `O=C(NC(=S)N1C[C@H]2C[C@H](C1)c1cccc(=O)n1C2)c1ccc(F)cc1`, the Potency was 35.5 µM (active). On to `C=CCN1C(=O)C2(C(C(=O)OCC)=C(N)Oc3c2c(=O)oc2ccccc32)c2ccccc21` (configuration not stated), for which the activity, negative = inhibition entry was “inactive”.

For `c1ccc(CN2CC[C@@]3(CCCNC3)C2)cc1`, the activity, negative = inhibition was -24.8% [at 12.7 µM] (inactive). `Oc1cc2c(cc1CN1CCN(c3ccccc3)CC1)OCO2`: the Potency is 10 µM (active).

Regarding `Fc1ccc(C2N3CCCN23)cc1` (configuration not stated), the activity, negative = inhibition entry is “inactive”. Regarding `C=CCN1CCC23c4c5ccc(O)c4O[C@H]2C(=O)CC[C@@]3(O)C1C5` (some centres not stated), the Potency result was “inactive and 31.6 µM (active)”.

In the case of `CC(=O)Cc1ccc(OC(C)C)cc1`, the activity, negative = inhibition entry is “inactive”. Regarding `CNC(=S)N/N=C1\C2CN3CCN(C2)CC1(c1ccccc1)C3`, the activity, negative = inhibition entry is “inactive”. Turning to `O=c1[nH]c(=O)n(CCc2ccc(F)cc2)c(O)c1/C=N/N1CCCCC1`, the activity, negative = inhibition entry was “inactive”. In the case of `Cn1c(O)c(C=NCCCC(=O)O)c(=O)n(C)c1=O`, the activity, negative = inhibition result is “inactive”. Turning to `COc1ccc(C2CC(c3cccs3)=NN2c2nc(C)c(C(C)=O)s2)cc1OC` (configuration not stated), the activity, negative = inhibition entry is “inactive”. As for `COC(=O)C(O)(c1ccc(NC(=O)c2ccco2)c(OC)c1)C(F)(F)F` (configuration not stated), the activity, negative = inhibition result was “inactive”.

As for `CCOc1cccc(=NC2CCCCC2)c2c(C)[nH]c(C)c12`, the activity, negative = inhibition is 40.3% [at 12.7 µM] (inactive). On the same count and under the same terms, with `NCCc1ccc(S(=O)(=O)F)cc1` the entry was “inactive”; with `CC[C@H]1CN2CCc3cc(OC)c(OC)cc3[C@@H]2C[C@@H]1C[C@H]1NCCc2cc(OC)c(OC)cc21`, “inactive”. On to `CN(c1ccccc1)c1ccc([N+](=O)[O-])c2nonc12`, for which the Potency is 15.8 µM (active).

In the case of `O=C(CSC1c2ccccc2-c2ccccc21)N/N=C/c1ccccc1`, the activity, negative = inhibition result was “inactive”. Regarding `CCCCCCCCCCCCCC(=O)O[C@@H]1[C@@H](C)[C@@]2(O)[C@@H](C=C(CO)C[C@]3(O)C(=O)C(C)=C[C@@H]23)[C@@H]2C(C)(C)[C@]12OC(C)=O`, the activity, negative = inhibition entry is “inactive”. On to `CCCCC/C=C\C/C=C\C/C=C\C=C\[C@H](CCCC(=O)O)OO`, for which the activity, negative = inhibition entry is “inactive”. In the case of `COC(=O)c1ccc2[se]c(CC3CCCCC3)c(I)c2c1`, the activity, negative = inhibition entry was “inactive”. For the compound `C/C(CCc1c[nH]c2ccccc12)=N\O`, the activity, negative = inhibition was 13.7% [at 12.7 µM] (inactive).

As to `CC(C(=O)Nc1ccc(Cl)cc1Cl)N1CC=C(c2ccccc2)CC1` (configuration not stated), the activity, negative = inhibition result was “inactive”. For the compound `OC(CNC1CCCCC1)c1ccccc1` (configuration not stated), the activity, negative = inhibition was 2.5% [at 12.7 µM] (inactive). Same read-out and setting: next, `C=CCN1CCC2(C)c3cc(O)ccc3CC1[C@@H]2C` (some centres not stated): “inactive”; `COC(=O)N1C(c2ccccc2)C1c1ccccc1` (configuration not stated): “inactive”; `Cc1cccc(-n2c(C)nc3cc(C(=O)N4CCC5(CC4)OCCO5)ccc32)c1`: “inactive”. For `CC[N+](CC)(CC)CCCCCCCCCC[N+](CC)(CC)CC`, the activity, negative = inhibition entry was “inactive”. On the same count and under the same terms, next, `CC(C)n1c(=O)c(C=Nc2ccc(Br)cc2)c(O)n(Cc2ccco2)c1=O`: “inactive”. On to `N#Cc1ccc(Cn2cc(C(=O)c3ccco3)c3ccccc32)cc1`, for which the activity, negative = inhibition entry was “inactive”. Consider `c1ccc(N2CC[C@@]3(CCCNC3)C2)nc1`, for which the activity, negative = inhibition was -39.9% [at 12.7 µM] (inactive).

On to `COc1cc(C(c2c(O)c3ccccc3oc2=O)c2c(C)n(C)n(-c3ccccc3)c2=O)ccc1O` (configuration not stated), for which the Potency was 44.7 µM (active). For `O=C(CCN1CCCCC1)NCC(=O)Nc1ccc(Br)cc1C(=O)c1ccccc1`, the activity, negative = inhibition result was “inactive”. Consider `c1cc2c(cc1CCNC1CCCCCC1)OCO2`, for which the Potency is 8.91 µM (active).

For `CCCCC/C=C\C/C=C\C/C=C\C/C=C\CCCCCC(=O)NCCO`, the Potency result was “inactive and 12.6 µM (active)”. For the compound `O=C(N/N=C/c1c(O)n(C2CC2)c(=S)[nH]c1=O)c1ccccc1`, the activity, negative = inhibition result was “inactive”. For the compound `CCN1CCN(Cc2cc(OC)c3c(c2)OCO3)CC1`, the activity, negative = inhibition entry was “inactive”. As to `CC(=O)N1CN2CN(C(C)=O)CC(C(=O)c3ccc(Br)cc3)(C2)C1`, the activity, negative = inhibition entry is “inactive”. As for `CCOC(=O)C1SC2(C(F)(F)C(F)F)CC1(O)c1c(c(OC)c3occc3c1OC)O2` (configuration not stated), the activity, negative = inhibition entry was “inactive”.

As to `CC(=NCC1CCCO1)c1c(O)n(-c2ccccc2)c(=O)[nH]c1=O` (configuration not stated), the activity, negative = inhibition entry is “inactive”. As to `Cn1cc(/C=C/c2nc3ccccc3c(=O)n2-c2ccccc2)c2ccccc21`, the activity, negative = inhibition was -33.2% [at 59 µM] (inactive). For `O=C(Nc1cccc(F)c1)N1CC[C@@]2(CCCN(C(=O)Oc3ccccc3)C2)C1`, the activity, negative = inhibition was -11.3% [at 12.7 µM] (inactive).

As for `CCC(C)n1c(O)c(/C=N/Nc2nc3c(c(=O)n(C)c(=O)n3C)n2C)c(=O)[nH]c1=S` (configuration not stated), the Potency was 25.1 µM (active).

For `CCCOC(=O)C1C2c3ccccc3C(c3ccccc32)C1C(=O)O` (configuration not stated), the activity, negative = inhibition result was “inactive”. For `CC(=NCc1ccc2c(c1)OCO2)c1c(O)[nH]c(=O)[nH]c1=O`, the activity, negative = inhibition is -21.4% [at 12.7 µM] (inactive). On to `O=C(COC(=O)c1ccccc1)Nc1ccccc1Sc1ccccc1`, for which the activity, negative = inhibition result was “inactive”.

Turning to `O=c1c2ccccc2nc(-c2ccco2)n1-c1ccc(Br)cn1`, the activity, negative = inhibition is 11% [at 59 µM] (inactive).

With `COC(=O)COc1cc(C)cc2oc(=O)c3c(c12)CCCC3`, the activity, negative = inhibition entry was “inactive”.

As to `CN[C@@H]1C[C@H]2O[C@@](C)([C@@H]1OC)n1c3ccccc3c3c4c(c5c6ccccc6n2c5c31)C(=O)NC4`, the activity, negative = inhibition entry was “inactive”. As to `OC(Cn1c2ccccc2c2ccccc21)C[n+]1ccccc1` (configuration not stated), the activity, negative = inhibition entry is “inactive”. Same read-out and setting: next, `Cc1ccc(-n2c(/C=C/c3cccc(C(F)(F)F)c3)nc3ccccc3c2=O)cc1`: -5.19% [at 59 µM] (inactive).
